# Experimental data: the supplement of paper PMC9950053
# Where a name gives a salt, the structure may show the parent alone.
# Test system: Danio rerio larvae (5 dpf)
# Experiment: excitability (activity period 17 minus period 16, 1-s interval sound) minus DMSO control (percentage points); higher = more acoustic excitability than DMSO larvae
# Conditions: 10 µM; exposure time: 3 h pre-incubation + 3 h imaging
# Procedure: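 Wild-type 5 dpf zebrafish larvae (n=48 per drug, 96-well plates, 28.5 °C) were exposed to Tocris FDA-approved library compounds at 10 µM (0.1% DMSO) for 3 h before and 3 h during imaging. Images were taken every 6 s during visual (moving coloured lines) and acoustic stimuli, and larvae were tracked with the DeepLabCut-based Z-LaP Tracker. Each behavioural measure is the treated-group mean minus the DMSO vehicle control mean (n=844), in percentage points. This mapping covers compounds with 4-character plate codes.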
row,Compound,excitability
1,C=C1[C@H](CO)[C@@H](O)C[C@@H]1n1cnc2c(=O)[nH]c(N)nc21 [Entecavir],-0.589
2,CC#C[C@]1(O)CC[C@H]2[C@@H]3CCC4=CC(=O)CCC4=C3[C@@H](c3ccc(N(C)C)cc3)C[C@@]21C [Mifepristone],5.63
3,CCCc1nc(C(C)(C)O)c(C(=O)O)n1Cc1ccc(-c2ccccc2-c2nnn[nH]2)cc1 [Olmesartan],0.0977
4,CN(CCOc1ccc(NS(C)(=O)=O)cc1)CCc1ccc(NS(C)(=O)=O)cc1 [Dofetilide],6.73
5,O=C(O)c1cc(/N=N/c2ccc(S(=O)(=O)Nc3ccccn3)cc2)ccc1O [Sulfasalazine],0.715
6,C=CC(=O)N1CCC[C@@H](n2nc(-c3ccc(Oc4ccccc4)cc3)c3c(N)ncnc32)C1 [Ibrutinib],-1.71
7,COc1ccc(-c2ccc3cc(C(=O)O)ccc3c2)cc1C12CC3CC(CC(C3)C1)C2 [Adapalene],0.726
8,CC(=O)O[C@]1(C(C)=O)CC[C@H]2[C@@H]3C=C(C)C4=CC(=O)CC[C@]4(C)[C@H]3CC[C@@]21C [Megestrol Acetate],12.4
9,OCCOCCN1CCN(C2=Nc3ccccc3Sc3ccccc32)CC1 [Quetiapine hemifumarate],9.04
10,Cc1ccsc1C(=CCCN1CCC[C@@H](C(=O)O)C1)c1sccc1C [Tiagabine hydrochloride],-6.75
11,CCCCNc1cc(C(=O)O)cc(S(N)(=O)=O)c1Oc1ccccc1 [Bumetanide],7.06
12,CC[C@H](C)C(=O)O[C@H]1C[C@@H](C)C=C2C=C[C@H](C)[C@H](CC[C@@H]3C[C@@H](O)CC(=O)O3)[C@H]21 [Lovastatin],15
13,NS(=O)(=O)c1cc(C(=O)O)c(NCc2ccco2)cc1Cl [Furosemide],-1.6
14,CCN(CC)CCNC(=O)c1c(C)[nH]c(/C=C2\C(=O)Nc3ccc(F)cc32)c1C [Sunitinib malate],15.8
15,COc1ccccc1OCCNCC(O)COc1cccc2[nH]c3ccccc3c12 (stereo not given) [Carvedilol],22.5
16,CS(=O)(=O)CCNCc1ccc(-c2ccc3ncnc(Nc4ccc(OCc5cccc(F)c5)c(Cl)c4)c3c2)o1 [Lapatinib],15.5
17,CC(C)[C@H]1CC[C@H](C(=O)N[C@H](Cc2ccccc2)C(=O)O)CC1 [Nateglinide],2.5
18,CC1=Nc2ccc(Cl)cc2S(=O)(=O)N1 [Diazoxide],3.88
19,Nc1cccc2c1CN(C1CCC(=O)NC1=O)C2=O (stereo not given) [Lenalidomide],-1.97
20,CN1CC2c3ccccc3Oc3ccc(Cl)cc3C2C1 (stereo not given) [Asenapine maleate],14.2

row,Compound,excitability
1,Cc1nc(Nc2ncc(C(=O)Nc3c(C)cccc3Cl)s2)cc(N2CCN(CCO)CC2)n1 [Dasatinib],17.4
2,CCOC(=O)[C@H](CCc1ccccc1)N[C@H]1CCc2ccccc2N(CC(=O)O)C1=O [Benazepril hydrochloride],0.927
3,O=C(NCC1CCCCN1)c1cc(OCC(F)(F)F)ccc1OCC(F)(F)F (stereo not given) [Flecainide acetate],6.31
4,Cc1ccc(O)c([C@H](CCN(C(C)C)C(C)C)c2ccccc2)c1 [Tolterodine L-tartrate],4.8
5,CN(CCOc1ccc(CC2SC(=O)NC2=O)cc1)c1ccccn1 (stereo not given) [Rosiglitazone],17.9
6,CCOc1ccccc1OCCN[C@H](C)Cc1ccc(OC)c(S(N)(=O)=O)c1 [Tamsulosin hydrochloride],16.7
7,CCC(=O)O[C@]1(C(=O)SCF)[C@H](C)C[C@H]2[C@@H]3C[C@H](F)C4=CC(=O)C=C[C@]4(C)[C@@]3(F)[C@@H](O)C[C@@]21C [Fluticasone propionate],3.16
8,Clc1ccc(COC(Cn2ccnc2)c2ccc(Cl)cc2Cl)c(Cl)c1 (stereo not given) [Miconazole nitrate],-1.24
9,COC(=O)C1=C(C)NC(C)=C(C(=O)OC(C)C)C1c1cccc2nonc12 (stereo not given) [Isradipine],15.3
10,Nc1nc2[nH]cc(CCc3ccc(C(=O)N[C@@H](CCC(=O)O)C(=O)O)cc3)c2c(=O)[nH]1 [Pemetrexed],2.33
11,CC(=O)O[C@H]1C(=O)[C@@]2(C)[C@H]([C@H](OC(=O)c3ccccc3)[C@]3(O)C[C@H](OC(=O)[C@H](O)[C@@H](NC(=O)c4ccccc4)c4ccccc4)C(C)=C1C3(C)C)[C@]1(OC(C)=O)CO[C@@H]1C[C@@H]2O [Taxol],2.27
12,COc1cc2ncnc(Nc3ccc(F)c(Cl)c3)c2cc1OCCCN1CCOCC1 [Iressa],19.5
13,C[C@@H](O[C@H]1OCCN(Cc2n[nH]c(=O)[nH]2)[C@H]1c1ccc(F)cc1)c1cc(C(F)(F)F)cc(C(F)(F)F)c1 [Aprepitant],8.09
14,COc1ccc([C@@H]2Sc3ccccc3N(CCN(C)C)C(=O)[C@@H]2OC(C)=O)cc1 [Diltiazem hydrochloride],1.06
15,O=C1CCc2cc(OCCCCc3nnnn3C3CCCCC3)ccc2N1 [Cilostazol],9.2
16,CN(C)CCC[C@@]1(c2ccc(F)cc2)OCc2cc(C#N)ccc21 [Escitalopram oxalate],14.5
17,Nc1nc(Cl)nc2c1ncn2[C@@H]1O[C@H](CO)[C@@H](O)[C@@H]1F [Clofarabine],4.52
18,CCOc1cc(CC(=O)N[C@@H](CC(C)C)c2ccccc2N2CCCCC2)ccc1C(=O)O [Repaglinide],9.5
19,CN1CCC[C@@H]1Cc1c[nH]c2ccc(CCS(=O)(=O)c3ccccc3)cc12 [Eletriptan hydrobromide],6.84
20,CCCc1nc2c(C)cc(-c3nc4ccccc4n3C)cc2n1Cc1ccc(-c2ccccc2C(=O)O)cc1 [Telmisartan],15.1
